65 molecules from ChEMBL document CHEMBL4513216, “Probing the Open Global Health Chemical Diversity Library for Multistage-Active Starting Points for Next-Generation Antimalarials” (ACS Infect Dis, 2020) can be followed below.

Among all 68,000 compounds or so, about 2,700 (4%) showed an effect of 50% or more. The sample as a whole holds a higher share of strong results than the screen did.

The subject of this test is Plasmodium berghei. Briefly: Screen against P. berghei liver stage (PbLuc), transformed with Luciferase, at 2uM. It is filed as functional, HepG2. The note with it: tested at 2 uM.
Consider `O=C(CCSc1ccccc1F)NCc1cccnc1`, for which the INHIBITION worked out at -67.38%.

On to `CC(C)OCc1ccccc1CNC(=O)C(C)(C)C`, for which the INHIBITION is reported as -26.08%.

For `CC(=O)N1CCN(c2cc(-n3cccc3)ncn2)CC1`, the INHIBITION is 35.36%.

For the molecule `CC(=O)N[C@@H]1CN(C(=O)c2csc(C(C)C)n2)C[C@H]1C(C)C`, the INHIBITION came to 3.62%.

Regarding `Cn1cc(-c2nc(CN3CCc4c(ncn4C)C3)cs2)cn1`, the INHIBITION is reported as 14.06%.

Turning to `O=C1NC2(CCN(C(=O)c3ccccc3)CC2)CC1c1cccnc1` (stereo not given), the INHIBITION is reported as -51.9%.

Take `COC(=O)c1cccc(S(=O)(=O)NC(=O)CC2CCCC2)c1`: the INHIBITION worked out at -30.66%.

Take `COCCN(CCN(C)C)C(=O)NC1CC1`: the INHIBITION was -25.13%.

Turning to `O=C(C1=CCCC1)N1CC[C@]2(C[C@H](OCc3cccnc3)CO2)C1`, the INHIBITION came to -8.81%.

Consider `COCCn1ccc(NC(=O)Nc2ccncc2)n1`, for which the INHIBITION stood at 1.94%.

For `Cc1cc(C)c(CNC(=O)NCCOc2ccc3c(c2)CCC3)c(=O)[nH]1`, the INHIBITION is recorded as 14.11%.

Regarding `Cc1ccc(CN(C(=O)NCC2CCCO2)C2CC2)o1` (stereo not given), the INHIBITION is 57.85%.

Take `Cc1nc(C(C)C)sc1C(=O)NCCSc1ccccn1`: the INHIBITION stood at -103.61%.

As for `O=C1CC(c2ccc(CO)o2)c2cnn(Cc3ccco3)c2N1` (stereo not given), the INHIBITION is recorded as -1.11%.

Take `Cc1cccc2c1ccn2CCC(=O)O`: the INHIBITION was found to be 4.39%.

In the case of `CN(Cc1ccco1)C[C@H]1OC[C@@H]2CCN(Cc3cccs3)C[C@@H]21`, the INHIBITION is recorded as -2.83%.

For the molecule `COc1ccccc1OCCC(=O)N1CCCC1Cn1cc(C)cn1` (stereo not given), the INHIBITION is -14.11%.

As for `CCC(=O)Nc1ccc(F)c(S(=O)(=O)NC(C)(C)C)c1`, the INHIBITION was found to be 57.75%.

Consider `N#Cc1cccnc1N1CCN(C(=O)c2cccs2)CC1`, for which the INHIBITION amounted to 23.76%.

On to `Cc1ccc(-n2nnc(C(=O)NC(C)C)c2C2CC2)cc1`, for which the INHIBITION is on record as 82.5%.

On to `O=C(NCCn1ccnc1)N1CCCC1c1ccncc1` (stereo not given), for which the INHIBITION is reported as 53.33%.

For `CCn1nc(C)c(C(C)NC(=O)c2cnc(N(C)C)nc2C)c1C` (stereo not given), the INHIBITION was -12.22%.

With `CCOc1ccccc1C(CC(=O)Nc1nc(C)cs1)NC(C)=O` (stereo not given), the INHIBITION turned out to be 67.59%.

For `O=C(C1CCC1)N1C[C@@H]2CN(c3ccccc3)C(=O)[C@@H]2C1`, the INHIBITION was 49.07%.

On to `CN(C)c1ccc(C(=O)NCc2cccnc2-n2cncn2)cc1F`, for which the INHIBITION came out at 20.19%.

`Cc1ccc2c(c1)c(Sc1ccccc1)c(CC(=O)O)n2C`: the INHIBITION was determined as -36.84%.

With `Cn1cc(C[C@H]2[C@@H](OCC3CC3)CCN2C(=O)c2ccc[nH]2)cn1`, the INHIBITION was -1.33%.

Regarding `Cc1nc(C)n(CC2CCCN2Cc2cn3c(C)cccc3n2)n1` (stereo not given), the INHIBITION is reported as -17.11%.

`Cc1nc(CN2CCCC(NCCc3ccccc3Cl)C2)no1` (stereo not given): the INHIBITION is 56.67%.

For the molecule `CC(C)n1cc(N2CC(C(=O)N3CCCC3)CC2=O)cn1` (stereo not given), the INHIBITION came to -69.99%.

Take `Cc1csc2c(=O)n(CCN3CCNCC3)cnc12`: the INHIBITION is 23.68%.

For the molecule `CCCn1cc(-c2cc(-c3cnc(OC)nc3)c(C#N)c(N)n2)c(C)n1`, the INHIBITION is reported as 38.61%.

With `Cc1nccc(NCc2cc3n(n2)CCCN(C(=O)C2CCC2)C3)n1`, the INHIBITION is given as 55.7%.

For `O=C(C1CC1)N1CCN2C[C@H](c3ccccc3)[C@@H](CO)[C@H]2C1`, the INHIBITION is on record as 7.41%.

In the case of `Cc1cccc(CNC(Cc2ccsc2)c2nccs2)n1` (stereo not given), the INHIBITION is listed as 24.13%.

Take `Cc1nc(CN2CCCC(NCCCOc3ccc(F)cc3)C2)no1` (stereo not given): the INHIBITION worked out at 4.18%.

As to `O=C(NCC1CCCN1CCc1ccccc1)NCC1(O)CCC1` (stereo not given), the INHIBITION was determined as 57.34%.

In the case of `COc1cccc(OC2CN(C(=O)C3CCCN(C(=O)N(C)C)C3)C2)c1` (stereo not given), the INHIBITION turned out to be 52.6%.

For the molecule `CC(C)CC(CCO)CNC(=O)N1CC(C)(C)C1(C)C` (stereo not given), the INHIBITION is listed as -6.69%.

Take `CCn1nc(C)c2c1cnn2CCNS(=O)(=O)c1cccs1`: the INHIBITION stood at 61.77%.

On to `Cc1nccc(C2CN(C(=O)c3cncnc3)C2)n1`, for which the INHIBITION was determined as 38.22%.

For `O=C([C@H]1C[C@H]2OCC[C@H]2N(C(=O)c2ccncc2)C1)N1CCCCO1`, the INHIBITION was found to be -34.26%.

`Cc1cc(N2CCC(Cc3cnccn3)C2)ncn1` (stereo not given): the INHIBITION is -10.89%.

Turning to `CCOCCOC(C)C(=O)NCc1cn2cc(Cl)ccc2n1` (stereo not given), the INHIBITION is given as 52.74%.

On to `CC(C(=O)Nc1cccc(C(F)(F)F)c1)N(C)CCN1CCOCC1` (stereo not given), for which the INHIBITION was -18.99%.

For the molecule `CC(=O)N1CCN(C(=O)CCc2cc(Br)cs2)CC1`, the INHIBITION was 26.74%.

Consider `O=C(Cc1ccon1)N1CCc2cc(Br)sc2C1`, for which the INHIBITION was -10.14%.

For the molecule `Cc1cc(OCC(=O)N2CCCC(c3ccn[nH]3)C2)no1` (stereo not given), the INHIBITION was 24.31%.

On to `CCc1ncc(C(=O)N2CCCN(C3CCCCC3)CC2)cn1`, for which the INHIBITION is -35.1%.

For `Cc1noc([C@H]2C[C@@H]3CCN(C(=O)N(C)C)C[C@H]3O2)n1`, the INHIBITION is -7.58%.

As to `CCCN(Cc1ccccc1O)S(=O)(=O)C(C)CC` (stereo not given), the INHIBITION was 17.48%.

As to `CCN(CC)c1ccc(NC(=O)NC(C)Cn2cccn2)cn1` (stereo not given), the INHIBITION stood at 52.3%.

As for `CCc1ccc(CN(C)c2cc(COC)nc3ccnn23)cc1`, the INHIBITION amounted to 14.96%.

In the case of `Cc1nc(C)c(CNCC2CCCn3ccnc32)s1` (stereo not given), the INHIBITION came out at 50.59%.

For `CC1(C)CN(CCC(=O)NCc2cccc(Cl)c2)CC[C@]1(C)O`, the INHIBITION was determined as -70.63%.

`CN(Cc1ccco1)C[C@H]1OC[C@@H]2CCN(Cc3nccs3)C[C@@H]21`: the INHIBITION is on record as -13.27%.

With `c1ncn(CC2CCCCN2Cc2noc(C3CC3)n2)n1` (stereo not given), the INHIBITION is reported as 62.13%.

Regarding `Cc1nc(-c2ccccc2)n(CC(=O)NC(C)C2CC2)n1` (stereo not given), the INHIBITION amounted to 32.56%.

For `CCCN(C)c1ccc(C(=O)Nc2c(C)nn(C(C)C)c2C)cc1`, the INHIBITION was -17.64%.

In the case of `CCCC(=O)N1CCCCC1c1nc(N(C)C)ncc1-c1cc(C)no1` (stereo not given), the INHIBITION is -54.53%.

Regarding `Cc1nc(CN2CCCC(NCCCc3ccccc3)C2)no1` (stereo not given), the INHIBITION is reported as -6.4%.

Turning to `CC(C)c1cc(NC2CCCN(C(=O)c3cccs3)C2)ncn1` (stereo not given), the INHIBITION is -13.8%.

In the case of `Cc1nc(CN(C)C(=O)c2cccc(CC3CCNCC3)c2)no1`, the INHIBITION is 24.36%.

On to `CCOc1cccc2c1OCC(C(=O)NS(=O)(=O)c1ccc(Br)s1)=C2`, for which the INHIBITION was -20.93%.

Regarding `Cc1csc(NC(=O)CN2CCc3c(nc(C4CC4)n3C)C2)n1`, the INHIBITION is given as -1.02%.
